From PubChem BioAssay (NCATS)
“And” between values parts separate entries of the source, which are not always exact repeats. Identical values can stand only once. Inconclusive results are not listed. Where a call stands in place of a potency, no number is given. Some structures have more than one record in an assay (separate samples or runs), and their calls can disagree. The source made the active and inactive calls. Unless noted, the call rests on the fitted dose curve.

Experiments:
[1] = target: Peroxisome proliferator-activated receptor delta (Homo sapiens) (UniProt Q03181); assay: qHTS assay for small molecule agonists of peroxisome proliferator-activated receptor delta signaling (AID 588534)
Method in brief: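 Fluorescence from CCF4 substrate cleavage by beta-lactamase reporter, read 2 hrs at RT, measured agonist activity. Compounds were tested with 18 hrs exposure at 37 C. Concentration-response data fitted to Hill equation.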

[2] = qHTS assay for small molecule antagonists of peroxisome proliferator-activated receptor delta signaling (AID 588535; active means well fitted inhibition curve with a large enough effect in the signal ratio, with a control signal flat, not every such curve was filed as active; the % refers to the signal ratio;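 on max response: cells co-treated with a PPAR-delta agonist as stimulator during compound exposure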); conditions: HEK293T PPARd-UAS-bla, beta-lactamase FRET ratio, 18 h; 460 nm channel
Method in brief: (§1)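 HEK293T PPAR-delta-UAS-bla cells, 4000/well, 2% charcoal/dextran FBS; 5 h 37 C; cpd titration; 18 h 37 C; CCF4 2 h RT; FI 460/530 nm; Hill fit → IC50, efficacy.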

[3] = target: Peroxisome proliferator-activated receptor delta (Homo sapiens) (UniProt Q03181); assay: as above
Method in brief: as §1

[4] = target: Peroxisome proliferator-activated receptor gamma (Homo sapiens) (UniProt P37231); assay: qHTS assay for small molecule agonists of peroxisome proliferator-activated receptor gamma signaling (AID 588536; active means well fitted curve in the direction sought with a large enough effect in the signal ratio, with a control signal flat, not every such curve was filed as active; the % refers to the signal ratio)
Method in brief: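 HEK293 UAS-bla reporter line, 1% charcoal/dextran FBS; titration, 16 h, 37 C; CCF4 loading 2 h RT; fluorescence 460/530 nm. Normalized to rosiglitazone 2 uM = 100%, DMSO = 0%.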

[5] = target: Peroxisome proliferator-activated receptor gamma (Homo sapiens) (UniProt P37231); assay: qHTS assay for small molecule antagonists of peroxisome proliferator-activated receptor gamma signaling (AID 588537; active means well fitted inhibition curve with a large enough effect in the signal ratio, with a control signal flat, not every such curve was filed as active; the % refers to the signal ratio; further: potency means the concentration at half of the fitted maximal effect)
Method in brief: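 Antagonist mode, beta-lactamase reporter in HEK293; charcoal/dextran FBS 1%; 3000 cells/well, 37 C 6-6.5 h; cpd titration + rosiglitazone 50 nM final, 16 h 37 C; CCF4, 2 h RT; 460/530 nm; Hill fit → IC50, efficacy.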

[6] = target: Vitamin D3 receptor (Homo sapiens) (UniProt P11473); assay: qHTS assay for small molecule antagonists of vitamin D receptor signaling (AID 588541);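 further: receptor activated by calcitriol during compound treatment; series mostly up to about 77 µM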
Method in brief: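 Antagonist-mode beta-lactamase reporter assay: HEK293T VDR-UAS-bla cells were exposed to titrated compound alongside 1-alpha,25-dihydroxyvitamin D3 at 3 nM final for 16 h. Values were normalized to the 50 nM agonist control and DMSO basal, with IC50 and efficacy from Hill equation fits.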

[7] = target: Vitamin D3 receptor (Homo sapiens) (UniProt P11473); assay: qHTS assay for small molecule agonists of vitamin D receptor signaling (AID 588543)
Method in brief: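 qHTS in agonist mode: compound titrations stimulate a VDR-driven β-lactamase reporter in HEK293T cells over 16 h at 37 °C. Response normalized to 50 nM 1α,25-dihydroxyvitamin D3 = 100%, DMSO = 0%; Hill fitting gives EC50 and maximal response.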

[8] = qHTS assay for small molecule agonists of retinoid X receptor alpha signaling (AID 588544); conditions: HEK293T RXRa-UAS-bla, beta-lactamase reporter, 18 h; 530 nm emission
[9] = target: Retinoic acid receptor RXR-alpha (Homo sapiens) (UniProt P19793); assay: as above
[10] = qHTS assay for small molecule antagonists of retinoid X receptor alpha signaling (AID 588546; active means well fitted inhibition curve with a large enough effect in the signal ratio, with a control signal flat, not every such curve was filed as active; the % refers to the signal ratio;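 further: cells stimulated with 9-cis-retinoic acid as agonist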); conditions: HEK293T RXRa-UAS-bla, beta-lactamase ratio, antagonist mode; measured here: W530 green channel, cytotoxicity proxy
Method in brief: (§2)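 Beta-lactamase reporter inhibition, read as CCF4 fluorescence ratio (ex 405, em 460/530 nm) after 2 h at RT. HEK293T UAS-bla cells, 2500/well, were stimulated with 9-cis-RA at 500 or 100 nM final alongside test compound for 18 h at 37 C.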

[11] = target: Retinoic acid receptor RXR-alpha (Homo sapiens) (UniProt P19793); assay: as above; conditions: HEK293T RXRa-UAS-bla, beta-lactamase ratio, antagonist mode
Method in brief: as §2

[12] = target: Voltage-gated inwardly rectifying potassium channel KCNH2 (Homo sapiens) (UniProt Q12809); assay: qHTS Assay for Small Molecule Inhibitors of the Human hERG Channel Activity (AID 588834; active means well fitted curve in the direction sought with a large enough effect; an effect the other way counts as inactive or inconclusive;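 further: top concentration of the series differs between compounds; lower thallium flux fluorescence means stronger hERG block; nearly all actives have a fitted effect of over 50% in size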)
Method in brief: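 Measured: FluxOR fluorescence after thallium stimulation in U2OS cells transduced with hERG by baculovirus. Compounds pre-incubated around 10 min; medium Opti-MEM with 2% FCS. AC50 from Hill equation.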

[13] = target: Luciferin 4-monooxygenase (Photinus pyralis) (UniProt P08659); assay: Biochemical firefly luciferase enzyme assay for NPC (AID 624030; active means well fitted curve in the direction sought with a large enough effect; an effect the other way counts as inactive or inconclusive;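 further: purified P. pyralis luciferase at 10 nM with luciferin and ATP substrate; series mostly up to about 59 µM; nearly all actives have a fitted effect of over 70% in size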)
Method in brief: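 Direct inhibition of firefly luciferase enzyme (10 nM final, 50 mM Tris Acetate) assessed by luminescence within 5 minutes. Percent activity scaled between DMSO and PTC124 positive control, with concentration-effect curves classified by fit quality and response.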

[14] = target: Thyroid hormone receptor beta (Homo sapiens) (UniProt P10828); assay: qHTS assay for small molecule antagonists of thyroid hormone receptor beta signaling (AID 588547; active means well fitted inhibition curve with a large enough effect in the signal ratio, with a control signal flat, not every such curve was filed as active; the % refers to the signal ratio;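 further: cells stimulated with 0.4 nM T3 agonist during compound exposure; series mostly up to about 77 µM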); conditions: TR-UAS-bla HEK293, beta-lactamase ratio, antagonist mode, 18 h
Method in brief: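 Inhibition of T3-driven (0.4nM final) beta-lactamase reporter activity was measured over 0.59 nM to 92 uM compound after 18 h at 37 C. The cells were GripTite HEK293 TR-UAS-bla in charcoal/dextran-stripped serum, with CCF4 ratio read-out and IC50 from Hill fits.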

[15] = target: Thyroid hormone receptor beta (Homo sapiens) (UniProt P10828); assay: qHTS assay for small molecule agonists of thyroid hormone receptor beta signaling (AID 588545)
Method in brief: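 TR-UAS-bla GripTite HEK 293 cells (2500/well, medium with 2% charcoal/dextran FBS) were treated in agonist mode for 18 h at 37 C, titrated. Beta-lactamase was read by CCF4 ratio after 2 h; normalized to 10 nM T3 (100%) and DMSO, Hill-fitted for EC50 and efficacy.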

[16] = S16 Schwann cell viability assay (CellTiter-Glo assay) (AID 624031; active means well fitted curve in the direction sought with a large enough effect; an effect the other way counts as inactive or inconclusive;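 further: native untransfected S16 rat Schwann cells; series mostly up to about 58 µM; nearly all actives have a fitted effect of over 70% in size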)
Method in brief: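 Counter-screen for cytotoxicity: parental S16 rat Schwann cells lacking the PMP22 reporters, treated 24 h with compound, viability from cellular ATP by CellTiter-Glo luminescence, normalized to DMSO (0%) and no-cell wells.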

[17] = S16 Schwann cell PMP22 intronic element firefly luciferase assay (AID 624032; active means well fitted curve in the direction sought with a large enough effect; an effect the other way counts as inactive or inconclusive; further: series mostly up to about 58 µM; nearly all actives have a fitted effect of over 30% in size)
Method in brief: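 Luciferase reporter of PMP22 intronic-element expression in stably transfected S16 rat Schwann cells, read by ONE-Glo luminescence after 24 h compound exposure at 37 C. Activity scaled between DMSO (0%) and positive-control PTC124; concentration-effect curves quality-classified.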

Peroxisome proliferator-activated receptor gamma (Homo sapiens), sequence (P37231 whole entry, looked up): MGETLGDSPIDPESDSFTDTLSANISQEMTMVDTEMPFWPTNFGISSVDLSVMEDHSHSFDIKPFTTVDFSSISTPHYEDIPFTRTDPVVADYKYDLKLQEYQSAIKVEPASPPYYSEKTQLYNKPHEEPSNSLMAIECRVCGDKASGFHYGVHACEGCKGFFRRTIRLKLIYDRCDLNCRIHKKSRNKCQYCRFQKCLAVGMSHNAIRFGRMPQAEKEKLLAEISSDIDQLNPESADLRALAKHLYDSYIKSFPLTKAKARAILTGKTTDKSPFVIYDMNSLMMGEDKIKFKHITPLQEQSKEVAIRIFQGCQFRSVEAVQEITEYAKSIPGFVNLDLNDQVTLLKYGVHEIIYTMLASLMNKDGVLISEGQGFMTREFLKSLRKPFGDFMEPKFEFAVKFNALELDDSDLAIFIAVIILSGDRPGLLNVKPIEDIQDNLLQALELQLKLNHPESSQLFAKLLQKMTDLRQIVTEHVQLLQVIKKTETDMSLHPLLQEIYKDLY
Thyroid hormone receptor beta (Homo sapiens), sequence (P10828 whole entry, looked up): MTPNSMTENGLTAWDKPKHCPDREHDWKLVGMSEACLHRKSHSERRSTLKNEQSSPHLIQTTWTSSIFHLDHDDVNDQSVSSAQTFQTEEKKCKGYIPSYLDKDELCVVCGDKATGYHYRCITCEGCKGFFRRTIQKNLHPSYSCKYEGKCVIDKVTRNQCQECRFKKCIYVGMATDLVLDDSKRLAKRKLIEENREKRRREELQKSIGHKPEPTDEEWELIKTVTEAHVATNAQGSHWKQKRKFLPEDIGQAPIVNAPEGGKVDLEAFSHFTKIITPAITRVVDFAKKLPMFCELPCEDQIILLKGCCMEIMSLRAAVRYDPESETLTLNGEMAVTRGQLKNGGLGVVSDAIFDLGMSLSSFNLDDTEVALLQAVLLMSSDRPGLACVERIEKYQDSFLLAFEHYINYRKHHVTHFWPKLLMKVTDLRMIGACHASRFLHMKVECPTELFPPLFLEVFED
Voltage-gated inwardly rectifying potassium channel KCNH2 (Homo sapiens), sequence (Q12809 whole entry, looked up): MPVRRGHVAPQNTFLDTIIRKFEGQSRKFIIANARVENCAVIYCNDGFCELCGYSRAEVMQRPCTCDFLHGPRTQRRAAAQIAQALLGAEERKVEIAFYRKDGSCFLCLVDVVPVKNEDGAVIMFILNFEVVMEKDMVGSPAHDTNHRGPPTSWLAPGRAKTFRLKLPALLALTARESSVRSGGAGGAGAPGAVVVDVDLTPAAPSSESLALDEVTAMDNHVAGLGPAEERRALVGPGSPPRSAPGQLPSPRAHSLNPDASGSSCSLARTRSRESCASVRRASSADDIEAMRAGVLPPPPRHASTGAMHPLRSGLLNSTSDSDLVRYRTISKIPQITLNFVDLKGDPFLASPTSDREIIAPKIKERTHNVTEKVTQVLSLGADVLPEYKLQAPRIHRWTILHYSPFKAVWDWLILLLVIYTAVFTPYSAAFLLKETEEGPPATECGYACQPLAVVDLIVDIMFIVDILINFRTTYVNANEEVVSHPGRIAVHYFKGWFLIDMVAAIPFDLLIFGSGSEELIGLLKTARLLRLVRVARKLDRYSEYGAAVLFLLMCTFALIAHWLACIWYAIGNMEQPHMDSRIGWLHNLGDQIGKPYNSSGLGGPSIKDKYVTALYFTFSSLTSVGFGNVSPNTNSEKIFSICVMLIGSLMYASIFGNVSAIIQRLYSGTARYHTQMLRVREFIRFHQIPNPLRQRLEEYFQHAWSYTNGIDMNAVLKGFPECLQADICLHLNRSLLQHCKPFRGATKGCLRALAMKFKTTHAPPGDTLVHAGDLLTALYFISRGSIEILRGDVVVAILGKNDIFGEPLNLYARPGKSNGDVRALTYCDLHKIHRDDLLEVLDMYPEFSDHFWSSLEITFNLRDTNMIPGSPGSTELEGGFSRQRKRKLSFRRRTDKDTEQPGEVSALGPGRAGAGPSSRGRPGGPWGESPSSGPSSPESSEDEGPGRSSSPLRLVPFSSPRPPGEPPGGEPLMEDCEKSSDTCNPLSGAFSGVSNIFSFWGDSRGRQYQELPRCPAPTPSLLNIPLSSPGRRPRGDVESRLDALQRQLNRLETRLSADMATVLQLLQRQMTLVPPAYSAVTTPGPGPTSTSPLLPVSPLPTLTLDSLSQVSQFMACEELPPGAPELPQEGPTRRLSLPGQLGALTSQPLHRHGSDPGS
Peroxisome proliferator-activated receptor delta (Homo sapiens), sequence (Q03181 whole entry, looked up): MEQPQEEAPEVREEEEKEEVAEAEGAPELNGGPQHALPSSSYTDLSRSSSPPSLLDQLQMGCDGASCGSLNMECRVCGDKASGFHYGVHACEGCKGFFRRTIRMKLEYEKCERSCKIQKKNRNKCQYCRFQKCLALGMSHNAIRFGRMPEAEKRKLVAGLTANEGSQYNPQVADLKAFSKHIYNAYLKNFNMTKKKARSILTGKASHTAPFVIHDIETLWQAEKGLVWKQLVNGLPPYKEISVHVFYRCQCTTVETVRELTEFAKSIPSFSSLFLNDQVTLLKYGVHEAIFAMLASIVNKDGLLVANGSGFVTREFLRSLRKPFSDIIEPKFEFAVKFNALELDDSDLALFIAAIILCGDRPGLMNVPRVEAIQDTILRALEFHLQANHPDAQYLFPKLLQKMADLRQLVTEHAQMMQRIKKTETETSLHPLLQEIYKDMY
Retinoic acid receptor RXR-alpha (Homo sapiens), sequence (P19793 whole entry, looked up): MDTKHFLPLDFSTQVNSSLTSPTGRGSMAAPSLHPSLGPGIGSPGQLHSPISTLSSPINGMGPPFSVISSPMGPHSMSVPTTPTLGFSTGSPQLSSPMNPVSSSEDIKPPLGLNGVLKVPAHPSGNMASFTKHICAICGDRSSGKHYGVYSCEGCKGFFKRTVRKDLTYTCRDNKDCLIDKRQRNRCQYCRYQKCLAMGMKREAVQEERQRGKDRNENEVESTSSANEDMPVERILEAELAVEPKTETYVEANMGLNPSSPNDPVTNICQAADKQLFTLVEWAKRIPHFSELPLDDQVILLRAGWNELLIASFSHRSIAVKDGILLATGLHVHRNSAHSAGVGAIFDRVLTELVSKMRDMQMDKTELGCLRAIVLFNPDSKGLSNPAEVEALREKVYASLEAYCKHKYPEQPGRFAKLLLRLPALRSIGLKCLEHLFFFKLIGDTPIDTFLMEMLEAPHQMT
Luciferin 4-monooxygenase (Photinus pyralis), sequence (P08659 whole entry, looked up): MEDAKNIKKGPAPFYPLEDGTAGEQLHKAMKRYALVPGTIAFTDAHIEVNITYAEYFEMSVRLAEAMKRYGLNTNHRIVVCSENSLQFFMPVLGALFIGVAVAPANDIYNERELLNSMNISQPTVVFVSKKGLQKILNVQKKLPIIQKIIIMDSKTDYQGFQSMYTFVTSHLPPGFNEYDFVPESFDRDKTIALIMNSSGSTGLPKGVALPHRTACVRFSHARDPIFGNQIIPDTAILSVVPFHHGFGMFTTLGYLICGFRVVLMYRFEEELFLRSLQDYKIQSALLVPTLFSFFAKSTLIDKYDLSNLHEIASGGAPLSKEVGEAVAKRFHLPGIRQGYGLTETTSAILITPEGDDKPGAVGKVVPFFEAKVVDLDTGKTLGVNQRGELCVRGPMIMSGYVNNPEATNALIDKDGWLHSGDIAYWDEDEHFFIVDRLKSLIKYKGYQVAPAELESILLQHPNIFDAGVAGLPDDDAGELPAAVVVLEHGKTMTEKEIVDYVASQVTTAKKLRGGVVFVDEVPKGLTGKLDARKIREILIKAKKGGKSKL
Vitamin D3 receptor (Homo sapiens), sequence (P11473 whole entry, looked up): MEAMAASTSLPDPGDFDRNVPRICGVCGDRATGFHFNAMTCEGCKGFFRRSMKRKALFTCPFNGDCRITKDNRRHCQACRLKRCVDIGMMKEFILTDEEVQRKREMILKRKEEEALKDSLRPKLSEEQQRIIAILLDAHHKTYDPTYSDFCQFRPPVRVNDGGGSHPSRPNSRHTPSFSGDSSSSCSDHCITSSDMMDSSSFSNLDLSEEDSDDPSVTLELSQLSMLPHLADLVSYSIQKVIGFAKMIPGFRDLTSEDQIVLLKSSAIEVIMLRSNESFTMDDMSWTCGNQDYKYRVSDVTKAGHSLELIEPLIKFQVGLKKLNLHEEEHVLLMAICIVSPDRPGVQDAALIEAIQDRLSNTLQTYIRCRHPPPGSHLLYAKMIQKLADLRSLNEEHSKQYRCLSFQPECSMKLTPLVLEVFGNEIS

Question: With `CCCOC(=O)c1ccc(O)cc1` as the compound, how does the outcome [1] read?
Answer: inactive

Question: What does the source list for `CCOP(=O)(NC(C)C)Oc1ccc(SC)c(C)c1` (configuration not stated)?
Answer: outcome [1]: inactive; max response [2]: 97.8%; Potency [3]: inactive; outcome [4]: inactive; Potency [5]: inactive and 44.7 µM (active); Potency [6]: inactive; outcome [7]: inactive; max response [8]: 8.26%; Potency [9]: inactive; max response [10]: 1.81% and -9.53%; max response [11]: -12.2% (inactive) and -3.23% (inactive); Potency [12]: inactive; Potency [13]: inactive

Question: For `C=CC(=O)NCNC(=O)C=C`, which outcome [1] is on record?
Answer: inactive

Question: What about the max response [2] of the same compound?
Answer: -23.6%

Question: What about the Potency [3] of the same compound?
Answer: inactive

Question: And the outcome [4]?
Answer: inactive

Question: What about the Potency [5] of the same compound?
Answer: inactive

Question: What about the Potency [6] of the same compound?
Answer: inactive

Question: What about the outcome [7] of the same compound?
Answer: inactive

Question: What about the max response [8] of the same compound?
Answer: 1.23% and 0.699%

Question: And the Potency [9]?
Answer: inactive

Question: And the max response [10]?
Answer: -7% and 1.5%

Question: And the max response [11]?
Answer: 10.7% (inactive) and -13.1% (inactive)

Question: And the activity change % (negative = inhibition) [14]?
Answer: -12.9% (inactive) and 1.41% (inactive)

Question: And the Potency [12]?
Answer: inactive

Question: What about the Potency [13] of the same compound?
Answer: inactive

Question: Which outcome [1] does the source give for `CN1C(=O)c2ccccc2C1=O` here?
Answer: inactive

Question: With `O=c1cc(-c2ccccc2)oc2ccccc12` as the compound, how does the outcome [1] read?
Answer: inactive

Question: Which results are given for `C1CCC(NC2CCCCC2)CC1`?
Answer: outcome [1]: inactive; max response [2]: 10% and 0.455%; Potency [3]: inactive; outcome [4]: inactive; Potency [5]: inactive; Potency [6]: inactive; outcome [7]: inactive; max response [8]: -15% and -1.01% and -0.218%; Potency [9]: inactive; outcome [15]: inactive; max response [10]: -3.33% and -12% and -7.77%; max response [11]: 9.08% (inactive) and 2.51% (inactive) and 3.48% (inactive); activity change % (negative = inhibition) [14]: -2.7% (inactive) and -4.6% (inactive) and 5.65% (inactive); Potency [12]: inactive; Potency [13]: inactive; Potency [16]: inactive; Potency [17]: inactive
